High-throughput results as filed in PubChem BioAssay.
The list is not random: actives were taken first. Their share in the collection is about 4%.
TWEAK-Fn14 inh: TWEAK-Fn14 signaling inhibition; TWEAK-stimulated Fn14 reporter cells, luciferase luminescence, 8 h; inhibition, % at 10 µM; hit rate 2% among 360,000; AID 1159606; in the data active means inhibition above about 50%
Peg3 prom inh: reduces Peg3 promoter-driven luciferase expression in HeLa; hit rate 1.7% among 360,000; inhibition, % at 20 µM; AID 588405; HeLa PEG-Prom luciferase reporter, luminescence, overnight;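 active means inhibition of at least 50% at 20 µM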
CF NFkB block: inhibitors of cystic fibrosis induced NF-kB; inhibition, % at 5 µM; hit rate 0.86% among 360,000; KKLEB NF-kB-GFP reporter, PAF-induced, GFP fluorescence overnight;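 active means at least 50% inhibition at 5 µM, scaled per plate between neutral and stimulator controls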;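 further: PAF is a Pseudomonas aeruginosa culture filtrate used as stimulus; plate controls were PAF-stimulated DMSO wells for no effect and unstimulated DMSO wells for full effect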
HIF-2a inh: inhibitors of HIF-2a; hit rate 0.72% among 360,000; inhibition, % at 18.8 µM; 786-0 RCC cells HIF-2a reporter, luciferase luminescence, overnight;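 active means inhibition of the luminescence signal of 40% or more relative to plate controls, in a single-dose primary screen at 18.75 µM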
TROY NFkB inh: blocks TROY-dependent signaling in reporter cells; Q293 LMP1-TROYcd NF-kB luciferase reporter, 4 h; inhibition, % at 10 µM; hit rate 0.98% among 360,000;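 active means compounds whose plate-normalised and pattern-corrected inhibition of the luciferase reporter signal at the single screening dose is 50% or more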
KKLEB cytotox: counter-screen for CF NF-kB inhibitors: cytotoxicity | KKLEB CF airway cells viability, ATPlite luminescence, overnight; stronger effect = lower value; cells stimulated with P. aeruginosa culture filtrate | activity change (cytotoxicity), % at 5 µM | hit rate 0.36% among 360,000;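 active means corrected activity change at or below -50% at 5 µM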
Numbers without * were called inactive.

Screening COc1cc(-c2nc(-c3ccc(NC(=O)c4ccc(Br)o4)cc3)no2)cc(OC)c1OC returned TWEAK-Fn14 inh 59*, Peg3 prom inh 11, CF NFkB block -15, HIF-2a inh -162, TROY NFkB inh 8 and KKLEB cytotox 7.
C=CCNc1ncnc2c1cnn2-c1ccc(OC)cc1 was read as TWEAK-Fn14 inh 39, Peg3 prom inh -235, CF NFkB block -6, HIF-2a inh -176, TROY NFkB inh -12 and KKLEB cytotox 16.
`NC1=NC(=O)/C(=C\c2cccnc2)S1` gave TWEAK-Fn14 inh 41, Peg3 prom inh -8, CF NFkB block 52*, HIF-2a inh 8, TROY NFkB inh 28 and KKLEB cytotox 2.
Cn1c(=O)c2[nH]c(Cc3ccsc3)nc2n(C)c1=O was read as TWEAK-Fn14 inh 13, Peg3 prom inh 14, CF NFkB block -8, HIF-2a inh 1, TROY NFkB inh -2 and KKLEB cytotox 8.
CCc1ccc(/C=C2\SC(=S)N(CCCC(=O)N(CCO)c3ccccc3)C2=O)cc1 was read as TWEAK-Fn14 inh 36, Peg3 prom inh 76*, CF NFkB block 20, HIF-2a inh 65*, TROY NFkB inh 35 and KKLEB cytotox -17.
For COc1ccc2oc(C(=O)Nc3ccc(S(=O)(=O)N(C)C4CCN(C)CC4)cc3)c(C)c2c1 the results were TWEAK-Fn14 inh -29, Peg3 prom inh 75*, CF NFkB block 1, HIF-2a inh -10, TROY NFkB inh -6 and KKLEB cytotox -7.
Cc1ccc(-n2nnnc2-c2cnc(N3CCCC3)nc2C(F)(F)F)cc1 was read as TWEAK-Fn14 inh 33, Peg3 prom inh 21, CF NFkB block -13, HIF-2a inh 32, TROY NFkB inh 21 and KKLEB cytotox 7.
Screening COCCN1C[C@@H](CO)O[C@@H](n2cnc3c(NCCCO)ncnc32)C1 returned TWEAK-Fn14 inh -18, Peg3 prom inh 3, CF NFkB block -7, HIF-2a inh 14, TROY NFkB inh 9 and KKLEB cytotox 8.
COc1ccc(N2CC(C(=O)NCc3cccnc3)CC2=O)cc1 (configuration not stated) was read as TWEAK-Fn14 inh 75*, Peg3 prom inh 7, CF NFkB block -12, HIF-2a inh 11 and KKLEB cytotox 11.
CN(C)CCNc1ncnc2c1sc1nc(-c3ccccc3)c3c(c12)CCCC3 was read as TWEAK-Fn14 inh 2, Peg3 prom inh 111*, CF NFkB block 8, HIF-2a inh -6, TROY NFkB inh 39 and KKLEB cytotox -5.
`C=CCNC(=S)N/N=C/c1ccc(-c2ccc(Cl)cc2Cl)o1` gave TWEAK-Fn14 inh -12, Peg3 prom inh -45, CF NFkB block -17, HIF-2a inh -146, TROY NFkB inh -13 and KKLEB cytotox 3.
Screening CCOn1c(=O)c(C)[n+]([O-])c2ccccc21 returned TWEAK-Fn14 inh 85*, Peg3 prom inh 3, CF NFkB block -10, HIF-2a inh 15 and KKLEB cytotox 5.
Screening O=C(/C=C1\NC2(CCCC2)Cc2ccccc21)C(=O)N/N=C/c1ccc(O)c(O)c1 returned TWEAK-Fn14 inh 25, Peg3 prom inh 57*, CF NFkB block 1, HIF-2a inh 20, TROY NFkB inh -16 and KKLEB cytotox -5.
Screening CCOC(=O)C1=CCN(S(=O)(=O)c2ccccc2Br)C1c1ccc(C)cc1 (configuration not stated) returned TWEAK-Fn14 inh 4, Peg3 prom inh 7, CF NFkB block -6, HIF-2a inh 3, TROY NFkB inh -8 and KKLEB cytotox 10.
CNc1ccc(Br)cc(C(=O)/C=C/c2ccc(OC)cc2)c1=O was read as TWEAK-Fn14 inh 24, Peg3 prom inh -7, CF NFkB block -11, HIF-2a inh 9, TROY NFkB inh 4 and KKLEB cytotox -4.
